Laboratory results reported in the supplement of paper PMC10849652.
About 7,900 targets were measured; listed, in parts, are those with a hit and a random draw of the rest. About 0.6% of all pairs of compound and target were hits.

Columns and labels:
Test in all cases: log2 fold change, soluble protein after heating vs DMSO (PISA); higher = thermal stabilisation; K562 cells, 10 uM, 30 min; active = over 0.2 and 3.5 SD of the protein, either way, in both replicates (recomputed)
[1] = compound: CN1CCN(CCOc2cc(OC3CCOCC3)c3c(Nc4c(Cl)ccc5c4OCO5)ncnc3c2)CC1 [saracatinib]
Method in brief: (§1)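 Aliquots of K562 cells (2×10^6 cells/mL) treated with 10 μM compound for 30 min were heated for 3 min over 48°C-58°C. After pooling and extraction in PBS with 0.5% NP-40 at 4°C, soluble protein from a 21,000xg, 90 min spin was quantified by TMTpro 16plex LC-MS/MS with channel sums equalised. Thermal stability is expressed against control samples, from duplicates, as a log2 fold change.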

[2] = compound: CN1CCN(c2nc(C3=C(c4c[nH]c5ccccc45)C(=O)NC3=O)c3ccccc3n2)CC1 [sotrastaurin]
Method in brief: as §1

[3] = compound: CN1CC[C@H](c2c(O)cc(O)c3c(=O)cc(-c4ccccc4Cl)oc23)[C@H](O)C1 [alvocidib]
Method in brief: as §1

[4] = compound: CN1CCc2c(c3ccccc3n2Cc2ccc(C(=O)NO)cc2)C1 [Tubastatin A]
Method in brief: as §1

[5] = compound: CNC(=O)C1=CC=CC=C1NC2=NC(=NC=C2Cl)NC3=C(C=C(C=C3)N4CCOCC4)OC
Method in brief: as §1

[6] = compound: CNC(=O)c1ccc(Nc2ncc(C(F)(F)F)c(NCc3nccnc3N(C)S(C)(=O)=O)n2)cc1 [defactinib]
Method in brief: as §1

[7] = compound: CNCc1ccc(-c2[nH]c3cc(F)cc4c3c2CCNC4=O)cc1 [rucaparib]
Method in brief: as §1

[8] = compound: CNc1nc(-c2ccc3c(N)n[nH]c3c2)cc(N2C[C@@H](C(=O)NC3CCCCC3)CC[C@H]2C)n1
Method in brief: as §1

[9] = compound: COC(=O)N[C@@H](C)CNc1nccc(-c2cn(C(C)C)nc2-c2cc(Cl)cc(NS(C)(=O)=O)c2F)n1 [encorafenib]
Method in brief: as §1

[10] = compound: COC(=O)[C@H](CCSC)NC(=O)C1=C(C=C(C=C1)NC[C@H](CS)N)C2=CC=CC=C2
Method in brief: as §1

Measured: log2 fold change

BID isoform 2 (UniProt P55957)
Sequence of UniProt P55957 (P55957 whole entry, looked up): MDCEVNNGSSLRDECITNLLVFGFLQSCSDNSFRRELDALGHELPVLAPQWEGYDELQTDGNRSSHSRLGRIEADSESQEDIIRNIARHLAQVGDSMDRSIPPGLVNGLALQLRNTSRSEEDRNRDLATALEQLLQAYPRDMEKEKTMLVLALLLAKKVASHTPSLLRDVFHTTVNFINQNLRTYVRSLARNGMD
inactive: [1] 0.008 | [2] 0.04 | [3] -0.018 | [4] 0.076 | [5] -0.053 | [6] -0.031 | [7] 0.033 | [8] -0.017 | [9] -0.011 | [10] -0.032

ARRDC1 (UniProt Q8N5I2)
inactive: [1] 0.17 | [2] -0.026 | [3] -0.275 | [4] 0.004 | [5] -0.06 | [6] -0.046 | [7] 0.075 | [8] -0.02 | [9] -0.01 | [10] -0.006

ACSL3 (UniProt O95573)
inactive: [1] 0 | [2] -0.014 | [3] -0.037 | [4] -0.022 | [5] -0.008 | [6] -0.043 | [7] -0.002 | [8] 0.041 | [9] 0.008 | [10] -0.01

ACP2 (UniProt P11117)
Sequence of UniProt P11117 (P11117 whole entry, looked up): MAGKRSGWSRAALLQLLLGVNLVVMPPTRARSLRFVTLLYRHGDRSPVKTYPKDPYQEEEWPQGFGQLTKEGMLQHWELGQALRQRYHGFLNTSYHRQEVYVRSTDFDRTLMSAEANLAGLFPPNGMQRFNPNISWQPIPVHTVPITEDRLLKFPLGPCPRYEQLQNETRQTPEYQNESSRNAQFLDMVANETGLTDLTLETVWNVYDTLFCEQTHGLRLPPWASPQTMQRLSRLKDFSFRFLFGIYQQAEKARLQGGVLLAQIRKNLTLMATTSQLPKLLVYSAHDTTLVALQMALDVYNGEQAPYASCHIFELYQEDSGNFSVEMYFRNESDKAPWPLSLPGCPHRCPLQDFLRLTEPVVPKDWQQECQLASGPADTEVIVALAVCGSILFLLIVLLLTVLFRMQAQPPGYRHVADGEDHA
inactive: [1] 0.026 | [2] 0.022 | [3] 0.003 | [4] -0.036 | [5] -0.006 | [6] 0.01 | [7] -0.089 | [8] -0.055 | [9] 0.018 | [10] -0.006

AKR1C2 (UniProt P52895)
inactive: [1] -0.108 | [2] -0.009 | [3] 0.08 | [4] 0.111 | [5] 0.052 | [6] 0.146 | [7] 0.146 | [8] 0.047 | [9] 0.094 | [10] -0.06

ATP6AP1 (UniProt Q15904)
inactive: [1] -0.021 | [2] -0.097 | [3] 0.055 | [4] 0.043 | [5] -0.011 | [6] 0.066 | [7] -0.057 | [8] -0.006 | [9] 0.053 | [10] -0.031

ATP9B (UniProt O43861)
inactive: [1] 0.13 | [2] -0.185 | [3] 0.008 | [4] -0.055 | [5] -0.02 | [6] -0.025 | [7] 0.081 | [8] -0.027 | [9] 0.058 | [10] 0.06

BRIP1 (UniProt Q9BX63)
inactive: [1] -0.034 | [2] -0.016 | [3] -0.067 | [4] -0.089 | [5] 0.001 | [6] 0.083 | [7] -0.068 | [8] -0.088 | [9] -0.003 | [10] 0.018

ATIC (UniProt P31939)
inactive: [1] -0.013 | [2] -0.001 | [3] -0.064 | [4] 0.008 | [5] 0.087 | [6] -0.059 | [7] -0.05 | [8] 0.044 | [9] -0.011 | [10] -0.028

ARL3 (UniProt P36405)
inactive: [1] 0.021 | [2] -0.008 | [3] -0.01 | [4] -0.012 | [5] -0.025 | [6] -0.025 | [7] -0.033 | [8] -0.035 | [9] -0.022 | [10] 0.022

ACADM isoform 2 (UniProt P11310)
inactive: [1] 0.031 | [3] -0.006 | [4] -0.03 | [5] 0.019 | [6] -0.016 | [7] -0.024 | [8] 0.083 | [9] -0.016 | [10] 0.004
active: [2] 0.274

ARL6IP6 (UniProt Q8N6S5)
Sequence of UniProt Q8N6S5 (Q8N6S5 whole entry, looked up): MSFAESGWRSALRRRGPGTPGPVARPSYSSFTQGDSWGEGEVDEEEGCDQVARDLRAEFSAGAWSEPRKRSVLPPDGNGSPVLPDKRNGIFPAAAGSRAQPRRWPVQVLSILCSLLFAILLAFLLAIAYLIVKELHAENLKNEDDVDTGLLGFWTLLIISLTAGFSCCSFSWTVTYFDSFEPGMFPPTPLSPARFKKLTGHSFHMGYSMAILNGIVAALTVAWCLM
inactive: [1] 0.192 | [2] 0.005 | [3] -0.082 | [4] -0.014 | [5] -0.099 | [6] -0.053 | [7] 0.009 | [8] 0.004 | [9] 0.015 | [10] -0.035

AAR2 (UniProt Q9Y312)
inactive: [1] 0.06 | [2] -0.017 | [3] -0.026 | [4] -0.027 | [5] -0.049 | [6] 0.063 | [7] 0.17 | [8] -0.069 | [9] -0.029 | [10] -0.015

BRK1 isoform 2 (UniProt Q8WUW1)
Sequence of UniProt Q8WUW1 (Q8WUW1 whole entry, looked up): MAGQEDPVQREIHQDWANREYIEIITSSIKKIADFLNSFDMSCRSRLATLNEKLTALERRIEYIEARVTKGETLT
inactive: [1] 0.036 | [2] 0.007 | [3] -0.027 | [4] 0.037 | [5] -0.011 | [6] -0.074 | [7] -0.05 | [8] -0.03 | [9] -0.063 | [10] -0.018

AFG1L (UniProt Q8WV93)
inactive: [1] -0.038 | [2] -0.075 | [3] -0.195 | [4] -0.204 | [5] -0.011 | [6] -0.131 | [7] -0.057 | [8] 0.002 | [9] 0.025 | [10] 0.088

ATL2 (UniProt Q8NHH9)
inactive: [1] -0.032 | [2] 0.05 | [3] -0.05 | [4] 0.047 | [5] 0.005 | [6] 0.008 | [7] 0.019 | [8] 0.035 | [9] 0.005 | [10] 0.008

ARFIP1 (UniProt P53367)
Sequence of UniProt P53367 (P53367 whole entry, looked up): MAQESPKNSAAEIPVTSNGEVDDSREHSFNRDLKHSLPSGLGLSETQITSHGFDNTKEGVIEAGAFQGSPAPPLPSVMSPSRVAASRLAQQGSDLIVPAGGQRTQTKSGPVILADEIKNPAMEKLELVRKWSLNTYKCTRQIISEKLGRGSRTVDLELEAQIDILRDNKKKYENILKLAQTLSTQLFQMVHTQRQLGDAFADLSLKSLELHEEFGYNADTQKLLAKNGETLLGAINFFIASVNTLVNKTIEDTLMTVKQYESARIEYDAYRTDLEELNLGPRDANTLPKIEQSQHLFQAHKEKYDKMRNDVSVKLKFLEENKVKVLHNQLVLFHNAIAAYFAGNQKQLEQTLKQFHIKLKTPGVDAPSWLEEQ
active: [5] -0.351
inactive: [1] 0.043 | [2] -0.037 | [3] -0.031 | [4] 0.047 | [6] -0.08 | [7] -0.086 | [8] 0.075 | [9] -0.01 | [10] 0.163

ARPP19 (UniProt P56211)
Sequence of UniProt P56211 (P56211 whole entry, looked up): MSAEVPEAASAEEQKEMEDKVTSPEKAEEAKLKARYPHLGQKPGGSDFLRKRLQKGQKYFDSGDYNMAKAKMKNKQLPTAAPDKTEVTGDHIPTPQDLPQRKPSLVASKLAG
inactive: [1] -0.002 | [2] 0.01 | [3] 0.032 | [4] -0.047 | [5] -0.015 | [6] -0.089 | [7] -0.05 | [8] -0.056 | [9] -0.016 | [10] 0.002

ALDH6A1 (UniProt Q02252)
inactive: [1] 0.031 | [2] 0.144 | [3] -0.098 | [4] 0.03 | [5] 0.021 | [6] -0.021 | [7] 0.021 | [8] -0.045 | [9] 0.024 | [10] -0.008

AARSD1 isoform 3 (UniProt Q9BTE6)
Sequence of UniProt Q9BTE6 (Q9BTE6 whole entry, looked up): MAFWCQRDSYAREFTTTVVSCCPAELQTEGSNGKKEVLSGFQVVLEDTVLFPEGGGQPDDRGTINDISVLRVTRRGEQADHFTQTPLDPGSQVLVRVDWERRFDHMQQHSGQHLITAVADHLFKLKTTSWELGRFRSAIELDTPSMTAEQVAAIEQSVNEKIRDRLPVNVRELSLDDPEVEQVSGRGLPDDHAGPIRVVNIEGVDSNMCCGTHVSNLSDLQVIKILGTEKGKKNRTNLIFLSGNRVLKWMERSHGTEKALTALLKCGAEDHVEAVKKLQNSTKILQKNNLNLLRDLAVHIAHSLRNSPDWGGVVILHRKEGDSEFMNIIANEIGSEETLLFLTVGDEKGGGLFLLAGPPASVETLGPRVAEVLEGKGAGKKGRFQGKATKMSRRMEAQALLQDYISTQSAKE
inactive: [1] -0.009 | [2] -0.113 | [3] -0.016 | [5] 0.081 | [6] -0.071 | [7] -0.077 | [8] -0.037 | [9] 0.08 | [10] 0.004
active: [4] -0.336

BLOC1S3 (UniProt Q6QNY0)
Sequence of UniProt Q6QNY0 (Q6QNY0 whole entry, looked up): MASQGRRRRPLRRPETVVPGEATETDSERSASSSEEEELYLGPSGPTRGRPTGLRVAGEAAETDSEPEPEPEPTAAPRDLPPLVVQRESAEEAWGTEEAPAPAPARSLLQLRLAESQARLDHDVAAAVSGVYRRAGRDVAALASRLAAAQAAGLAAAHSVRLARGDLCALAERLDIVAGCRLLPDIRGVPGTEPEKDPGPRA
inactive: [1] 0.049 | [2] 0.034 | [3] 0.015 | [4] -0.064 | [5] -0.05 | [6] -0.044 | [7] -0.047 | [8] -0.031 | [9] -0.035 | [10] 0.028

AHCYL1 (UniProt O43865)
Sequence of UniProt O43865 (O43865 whole entry, looked up): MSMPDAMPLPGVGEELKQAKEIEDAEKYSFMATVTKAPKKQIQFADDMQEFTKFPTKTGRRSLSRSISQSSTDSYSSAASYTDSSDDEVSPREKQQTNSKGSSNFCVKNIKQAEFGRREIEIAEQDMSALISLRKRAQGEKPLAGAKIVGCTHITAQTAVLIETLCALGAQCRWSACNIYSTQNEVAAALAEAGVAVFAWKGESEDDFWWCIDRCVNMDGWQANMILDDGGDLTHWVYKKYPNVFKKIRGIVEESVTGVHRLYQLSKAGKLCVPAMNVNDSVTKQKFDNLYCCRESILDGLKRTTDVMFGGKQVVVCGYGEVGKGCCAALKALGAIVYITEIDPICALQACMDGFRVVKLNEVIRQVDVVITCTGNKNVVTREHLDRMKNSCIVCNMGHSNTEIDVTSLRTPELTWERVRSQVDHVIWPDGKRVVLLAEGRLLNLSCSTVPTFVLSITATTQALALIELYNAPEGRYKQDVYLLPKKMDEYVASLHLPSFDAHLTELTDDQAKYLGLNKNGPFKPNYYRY
inactive: [1] 0.101 | [2] 0.014 | [3] 0.1 | [4] -0.042 | [5] 0.182 | [6] 0.104 | [7] 0.044 | [8] 0.061 | [9] -0.043 | [10] -0.005

ASNS (UniProt P08243)
Sequence of UniProt P08243 (P08243 whole entry, looked up): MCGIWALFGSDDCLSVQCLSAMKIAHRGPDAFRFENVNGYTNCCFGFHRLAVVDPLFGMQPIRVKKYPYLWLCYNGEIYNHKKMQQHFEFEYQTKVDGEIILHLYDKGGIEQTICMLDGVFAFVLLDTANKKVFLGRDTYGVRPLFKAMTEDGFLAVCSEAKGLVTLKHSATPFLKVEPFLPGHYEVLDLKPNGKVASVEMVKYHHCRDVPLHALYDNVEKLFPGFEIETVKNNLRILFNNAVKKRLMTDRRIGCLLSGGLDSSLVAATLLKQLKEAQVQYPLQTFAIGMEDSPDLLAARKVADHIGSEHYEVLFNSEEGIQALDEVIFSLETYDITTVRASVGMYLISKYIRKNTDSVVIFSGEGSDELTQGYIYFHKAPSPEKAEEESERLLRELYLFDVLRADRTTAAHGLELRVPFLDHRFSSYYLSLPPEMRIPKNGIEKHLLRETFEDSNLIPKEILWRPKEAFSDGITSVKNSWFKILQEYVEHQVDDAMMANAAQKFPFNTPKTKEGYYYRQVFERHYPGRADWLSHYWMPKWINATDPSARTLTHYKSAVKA
inactive: [1] 0.041 | [2] 0.016 | [3] -0.013 | [4] -0.002 | [5] -0.036 | [6] -0.018 | [7] -0.017 | [8] -0.015 | [9] -0.009 | [10] -0.001

ADD1 isoform 3 (UniProt P35611)
inactive: [1] 0.095 | [2] -0.031 | [3] -0.088 | [4] -0.002 | [5] 0.008 | [6] -0.039 | [7] -0.018 | [8] 0 | [9] -0.024 | [10] 0.031

ALG3 (UniProt Q92685)
Sequence of UniProt Q92685 (Q92685 whole entry, looked up): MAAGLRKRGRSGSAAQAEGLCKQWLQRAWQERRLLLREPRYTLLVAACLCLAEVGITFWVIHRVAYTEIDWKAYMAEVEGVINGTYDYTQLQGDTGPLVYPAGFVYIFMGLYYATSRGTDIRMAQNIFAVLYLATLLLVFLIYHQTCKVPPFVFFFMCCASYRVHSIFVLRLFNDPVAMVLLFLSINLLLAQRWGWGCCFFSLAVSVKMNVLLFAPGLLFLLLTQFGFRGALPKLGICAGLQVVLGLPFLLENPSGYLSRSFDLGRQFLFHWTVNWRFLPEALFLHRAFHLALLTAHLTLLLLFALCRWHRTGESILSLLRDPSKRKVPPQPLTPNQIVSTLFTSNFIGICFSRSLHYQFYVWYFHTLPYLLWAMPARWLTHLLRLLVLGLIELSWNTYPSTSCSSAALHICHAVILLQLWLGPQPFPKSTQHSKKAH
inactive: [1] 0.145 | [2] -0.047 | [3] 0.055 | [4] -0.056 | [5] 0.116 | [6] 0.009 | [7] 0.1 | [8] 0.056 | [9] 0.076 | [10] 0.013

ALG5 (UniProt Q9Y673)
inactive: [1] -0.011 | [2] -0.071 | [3] -0.088 | [4] 0.005 | [5] 0.016 | [6] -0.055 | [7] -0.113 | [8] 0.008 | [9] -0.025 | [10] -0.036

ALDH1B1 (UniProt P30837)
Sequence of UniProt P30837 (P30837 whole entry, looked up): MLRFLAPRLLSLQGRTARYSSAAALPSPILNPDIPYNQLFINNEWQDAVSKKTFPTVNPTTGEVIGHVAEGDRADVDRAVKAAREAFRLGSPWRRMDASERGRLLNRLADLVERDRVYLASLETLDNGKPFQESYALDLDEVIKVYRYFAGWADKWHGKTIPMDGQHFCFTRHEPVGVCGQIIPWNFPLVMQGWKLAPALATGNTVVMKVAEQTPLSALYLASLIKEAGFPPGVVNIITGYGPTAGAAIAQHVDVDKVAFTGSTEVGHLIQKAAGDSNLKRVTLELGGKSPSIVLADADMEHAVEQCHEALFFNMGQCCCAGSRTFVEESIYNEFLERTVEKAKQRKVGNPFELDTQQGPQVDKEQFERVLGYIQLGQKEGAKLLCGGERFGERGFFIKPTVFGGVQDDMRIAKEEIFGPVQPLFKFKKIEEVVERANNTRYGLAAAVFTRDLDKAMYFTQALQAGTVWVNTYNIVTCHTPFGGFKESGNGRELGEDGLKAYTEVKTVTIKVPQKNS
inactive: [1] -0.015 | [2] 0.001 | [3] -0.093 | [4] 0.014 | [5] 0.002 | [6] -0.055 | [7] -0.015 | [8] 0.062 | [9] 0.013 | [10] -0.042

ATP6V0A1 isoform 3 (UniProt Q93050)
Sequence of UniProt Q93050 (Q93050 whole entry, looked up): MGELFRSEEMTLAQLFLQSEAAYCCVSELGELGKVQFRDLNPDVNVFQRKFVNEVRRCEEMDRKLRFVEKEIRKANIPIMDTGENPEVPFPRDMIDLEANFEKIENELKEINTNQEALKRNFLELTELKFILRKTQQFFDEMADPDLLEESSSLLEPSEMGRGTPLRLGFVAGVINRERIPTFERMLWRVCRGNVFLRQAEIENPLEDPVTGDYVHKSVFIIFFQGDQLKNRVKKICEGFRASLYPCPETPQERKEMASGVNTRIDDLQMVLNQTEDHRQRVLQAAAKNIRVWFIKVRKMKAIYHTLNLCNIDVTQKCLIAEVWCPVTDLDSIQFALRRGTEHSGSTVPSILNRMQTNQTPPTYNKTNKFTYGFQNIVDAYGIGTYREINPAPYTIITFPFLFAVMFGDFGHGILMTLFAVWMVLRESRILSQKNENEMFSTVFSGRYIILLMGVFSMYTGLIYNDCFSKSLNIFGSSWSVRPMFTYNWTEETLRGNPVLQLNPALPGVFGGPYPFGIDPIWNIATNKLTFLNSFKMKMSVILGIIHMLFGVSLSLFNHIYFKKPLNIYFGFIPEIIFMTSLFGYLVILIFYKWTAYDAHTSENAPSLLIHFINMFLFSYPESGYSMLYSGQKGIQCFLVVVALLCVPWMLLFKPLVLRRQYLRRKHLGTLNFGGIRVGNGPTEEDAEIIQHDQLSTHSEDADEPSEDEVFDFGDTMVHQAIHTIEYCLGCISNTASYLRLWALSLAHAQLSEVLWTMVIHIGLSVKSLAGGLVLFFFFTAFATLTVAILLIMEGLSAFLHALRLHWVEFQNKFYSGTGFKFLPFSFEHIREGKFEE
inactive: [1] -0.253 | [2] -0.236 | [3] 0.06 | [4] 0.089 | [5] -0.052 | [6] 0.125 | [7] 0.154 | [8] 0.032 | [9] 0.196 | [10] -0.02

ACIN1 (UniProt Q9UKV3)
inactive: [1] -0.027 | [2] -0.01 | [3] -0.057 | [4] 0.032 | [5] -0.165 | [7] -0.017 | [8] -0.054 | [9] -0.038 | [10] 0.003
active: [6] -0.253

BYSL (UniProt Q13895)
inactive: [1] -0.042 | [2] -0.101 | [3] -0.03 | [4] 0.136 | [5] 0.034 | [6] -0.004 | [7] -0.004 | [8] 0.094 | [9] 0.034 | [10] -0.073

BTBD6 (UniProt Q96KE9)
inactive: [1] -0.031 | [2] 0.021 | [3] -0.143 | [4] 0.211 | [5] -0.141 | [6] -0.131 | [7] 0.327 | [8] 0.082 | [9] -0.101 | [10] -0.009
